In the library only some 7.5% were active in any assay of this set; here they are far more common.
ELG1 genotox – qHTS screen for small molecules that induce genotoxicity in human embryonic kidney (HEK293T) cells expressing luciferase-tagged ELG1. HEK293T ELG1-luciferase reporter, luminescence, 16 h. Potency, µM (doses to about 46 µM), without a hit: at the top dose activity change, positive = activation, usual class: activators. actives 1.3% (n = 330,000); also: % of control where 0% means no effect; nearly all actives have a fitted effect of over 60% in size
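HEK293T cells expressing luciferase-tagged ELG1 were exposed to compound or DMSO vehicle for 16 hr at 37 °C and 5% CO2. Luciferase activity was then measured with ONE-Glo after 30 min at room temperature.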
Luc counter – Counterscreen for Luciferase (Kinase-Glo TM) Inhibition | Luciferin 4-monooxygenase (Photuris pensylvanica), Q27757 | Kinase-Glo luciferase, ATP luminescence, 8 min | Potency, µM (series often up to 38.3 µM), for the others: top-dose activity change, negative = inhibition, most hits filed as inhibitors | actives 0.28% (n = 200,000) | AID 1379, 2008; also: % is scaled to controls: 0 for no effect and ±100 for the full control effect; nearly all actives have a fitted effect of over 60% in size
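Substrate mix (final 50 mM imidazole pH 7.2, 50 mM KCl, 7 mM MgCl2, 10 uM ATP, 0.01% Tween 20, 0.05% BSA) plus pin-tool compound, then Kinase-Glo detection mix; 8 min ambient, luminescence read.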
SMN2 splice enh – qHTS Assay for Enhancers of SMN2 Splice Variant Expression | HEK293 SMN2-luciferase splicing reporter, luminescence, 30-36 h | Potency, µM (titrated, usually from 46.1 µM), for inactives: top-dose activity change, positive = activation, actives largely listed as activators | actives 2.8% (n = 210,000) | AID 1458, 2008; also: % of control where 0% means no effect; nearly all actives have a fitted effect of over 55% in size
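qHTS luciferase splicing reporter: luminescence rises when SMN2 exon 7 is included in transfected HEK293 cells. Compound exposure lasted 30-36 h at 37C, with 4.5 mM final sodium butyrate as control, followed by a ONE-Glo read.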
NPC1 promoter act – qHTS Assay for NPC1 Promoter Activators | actives 2.4% (n = 320,000) | Huh7 NPC1 promoter luciferase reporter, 24 h | Potency, µM (top dose mostly 9.22 µM), without a hit: at the top dose activation, usual class: activators; also: % of control where 0% means no effect; nearly all actives have a fitted effect of over 60% in size
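Stable NPC1-promoter luciferase Huh7 line; cpd (DMSO) 24 h, 37 °C, 5% CO2; Amplite luciferase reagent 10 min RT; luminescence readout. qHTS format.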
FLuc modulator – qHTS profiling assay for firefly luciferase inhibitor/activator using purifed enzyme and Km concentrations of substrates (counterscreen for miR-21 project); Potency, µM (titrated, usually from 57.5 µM), inactives show at the top dose activity change, negative = inhibition, usual class: inhibitors; purified FLuc, Km substrates, luminescence inhibition; actives 6.9% (n = 360,000); AID 588342, 2011; Luciferin 4-monooxygenase (Photinus pyralis), P08659;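 also: plate controls were vehicle for no effect and reference inhibitor for full effect; nearly all actives have a fitted effect of over 55% in size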
Target sequence (P08659 whole entry, looked up): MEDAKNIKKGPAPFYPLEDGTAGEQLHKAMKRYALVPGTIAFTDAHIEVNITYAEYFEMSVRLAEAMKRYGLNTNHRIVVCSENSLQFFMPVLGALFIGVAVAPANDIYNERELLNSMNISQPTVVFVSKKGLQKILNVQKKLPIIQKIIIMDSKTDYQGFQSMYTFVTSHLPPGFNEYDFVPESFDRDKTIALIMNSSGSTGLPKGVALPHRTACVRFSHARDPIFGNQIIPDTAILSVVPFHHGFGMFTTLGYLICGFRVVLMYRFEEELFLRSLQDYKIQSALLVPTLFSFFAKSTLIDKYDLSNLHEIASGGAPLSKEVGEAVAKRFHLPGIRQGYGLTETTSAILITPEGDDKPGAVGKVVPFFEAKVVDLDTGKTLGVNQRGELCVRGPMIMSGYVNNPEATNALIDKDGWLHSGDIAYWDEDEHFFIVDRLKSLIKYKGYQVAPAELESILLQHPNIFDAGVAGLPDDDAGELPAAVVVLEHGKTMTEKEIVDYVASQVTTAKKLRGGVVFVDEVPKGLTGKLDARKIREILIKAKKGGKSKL
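Biochemical qHTS of compounds, final roughly 60 µM downward over six points, against 10 nM purified firefly luciferase using Km concentrations of substrates (10 uM D-luciferin, 10 uM ATP) in Tris acetate pH 7.5 buffer; luminescence output.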
Rab9 promoter act – qHTS Assay for Rab9 Promoter Activators. AID 485297, 2010. Huh7 Rab9 promoter-luciferase reporter, luminescence, 24 h. Potency, µM (doses to about 9.22 µM), for inactives: top-dose activation, negative = inhibition, usual class: activators. actives 2.8% (n = 320,000); also: % of control where 0% means no effect; nearly all actives have a fitted effect of over 60% in size
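Stable Rab9-luc Huh7, 1500 cells/well, 2 h settle; cmpd in DMSO, 24 h, 37 °C/5% CO2; luciferase reagent 10 min RT; luminescence.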
* marks the source's active call; other numbers are inactive results. Calls follow the shape of the dose curve; as a rule, active = well fitted curve in the direction sought with a large enough effect; inconclusive = small, poorly fitted or top-dose-only effect, or another doubt; inactive = no such curve, though single readings can be large; an effect the other way counts as inactive or inconclusive. Potency is read from the fitted curve at half-maximal effect.

For O=C(NC1CC1)c1cc2c(s1)-c1ccccc1OC2 the results were ELG1 genotox inconclusive, Luc counter -2%, SMN2 splice enh -46%, NPC1 promoter act 27%, FLuc modulator 12µM* and Rab9 promoter act 11%.
For O=C(/C=C\Nc1ccc(Br)cc1)c1cccnc1 the results were ELG1 genotox 21µM*, Luc counter -14%, NPC1 promoter act 1.8µM*, FLuc modulator 0.95µM* and Rab9 promoter act 1.3µM*.
COC(=O)c1ccc(N2NC(=O)/C(=C/c3ccc(-c4ccc(Cl)c(C(=O)O)c4)o3)C2=O)cc1 was read as ELG1 genotox 2%, Luc counter -4%, SMN2 splice enh 11%, NPC1 promoter act 0%, FLuc modulator 11µM* and Rab9 promoter act 0%.
For Cc1nc(-c2cccc(N)c2)cs1 the results were ELG1 genotox 19%, Luc counter 4%, SMN2 splice enh 7%, NPC1 promoter act 11%, FLuc modulator -15% and Rab9 promoter act -1%.
Cc1ccc2nc(COc3ccccc3NC(=O)COc3ccccc3Cl)cc(=O)n2c1 was read as FLuc modulator -11%.
COc1cccc(/C=C2\SC(=S)N(CC(=O)N(C)C3CCS(=O)(=O)C3)C2=O)c1 (stereo not drawn) was read as ELG1 genotox 5%, NPC1 promoter act -1%, FLuc modulator 11µM* and Rab9 promoter act -2%.
CCn1c(=N)c(C(=O)NCc2ccccc2)cc2c(=O)n3cc(C)ccc3nc21 was read as SMN2 splice enh 14% and FLuc modulator 3%.
CN1c2ccccc2Oc2nnc(N3CCN(Cc4ccccc4)CC3)cc21 was read as ELG1 genotox 4%, Luc counter 0%, NPC1 promoter act 23%, FLuc modulator 19µM* and Rab9 promoter act inconclusive.
`Cc1ccc(-c2nc(NCc3ccco3)c3ccccc3n2)cc1` gave ELG1 genotox -1%, Luc counter -3%, SMN2 splice enh 15%, NPC1 promoter act 0%, FLuc modulator inconclusive and Rab9 promoter act -6%.
`CCN(CC)c1ccc(NC(=O)C2CCN(c3nnc(-n4cccc4)s3)CC2)c(C)c1` gave FLuc modulator -2%.
For Cn1c(=O)[nH]c(=O)c2c1nc(CN1CCN(c3ccccc3F)CC1)n2Cc1ccc(F)cc1 the results were SMN2 splice enh 27% and FLuc modulator -1%.
For CCC1CN(C(=O)C2CCN(S(=O)(=O)c3c(C)noc3/C=C/c3ccccc3F)CC2)c2cc(Cl)ccc2O1 (stereo not drawn) the results were FLuc modulator -2%.
Screening CCOCCCNC(=O)c1c(NC(=O)c2cc(=O)c3ccccc3o2)sc2c1CCC2 returned SMN2 splice enh 8% and FLuc modulator -6%.
Screening Cc1noc(C)c1COC(=O)/C=C/c1ccccc1Cl returned ELG1 genotox 2%, Luc counter 2%, SMN2 splice enh -6%, NPC1 promoter act 0%, FLuc modulator inconclusive and Rab9 promoter act 0%.
COc1cc(OC)c(-c2nc3cnccc3n2C)cc1OC was read as ELG1 genotox 11%, Luc counter 2%, SMN2 splice enh inconclusive, NPC1 promoter act -6%, FLuc modulator -2% and Rab9 promoter act -3%.
Screening Cc1ccc(O)c(NC(=O)c2ccco2)c1 returned ELG1 genotox 11%, Luc counter -24%, SMN2 splice enh 16µM*, NPC1 promoter act inconclusive, FLuc modulator 6µM* and Rab9 promoter act 18%.
For C(=N\N=C\c1ccccn1)/c1ccccn1 the results were ELG1 genotox -2%, NPC1 promoter act 0%, FLuc modulator 12µM* and Rab9 promoter act -2%.
Screening O=C(NCCc1ccccc1)c1ccco1 returned ELG1 genotox inconclusive, Luc counter -7%, SMN2 splice enh 13µM*, NPC1 promoter act inconclusive, FLuc modulator inconclusive and Rab9 promoter act inconclusive.
`CCOC(=O)C1CCCN(C(=O)c2cc(-c3ccc(C)cc3)nc3ccccc23)C1` (stereo not drawn) gave ELG1 genotox 0%, Luc counter -6%, SMN2 splice enh -37%, NPC1 promoter act 13%, FLuc modulator 4.8µM* and Rab9 promoter act 16%.
Screening Cc1ccc(NC(=O)Cn2nc(-c3ccco3)ccc2=O)cc1Cl returned ELG1 genotox -1%, NPC1 promoter act 1%, FLuc modulator -3% and Rab9 promoter act 0%.
CCOc1ccc(C(=O)Nc2cccc3nsnc23)cc1[N+](=O)[O-] was read as ELG1 genotox 13%, NPC1 promoter act -6%, FLuc modulator -1% and Rab9 promoter act -7%.
For Cc1ccc(-n2nc(C)c3c2OC(N)=C(C#N)C3c2ccc(C)o2)cc1 (stereo not drawn) the results were ELG1 genotox -2%, Luc counter -8%, SMN2 splice enh 7%, NPC1 promoter act 13%, FLuc modulator inconclusive and Rab9 promoter act 4%.
O=C(CSc1ncc2c(n1)-c1cc(Cl)ccc1N(Cc1ccccc1F)S2(=O)=O)Nc1cccc(C(F)(F)F)c1 was read as FLuc modulator 3%.
O=C(Nc1cccc(NC(=O)c2ccc(F)cc2)c1)c1ccc(F)cc1 was read as ELG1 genotox 7%, NPC1 promoter act 1%, FLuc modulator -2% and Rab9 promoter act 14%.
Screening O=C(NCCc1csc(-c2ccccc2)n1)c1c(F)cccc1F returned ELG1 genotox -14%, Luc counter 4%, SMN2 splice enh -66%, NPC1 promoter act 2%, FLuc modulator inconclusive and Rab9 promoter act -1%.
For Fc1ccc(-n2ncc3c(Nc4ccc5c(c4)OCCO5)ncnc32)cc1 the results were FLuc modulator 17µM*.
`Cc1ccc(/C=N/NC(=O)c2csc(C)c2)o1` gave ELG1 genotox 8%, Luc counter 1%, SMN2 splice enh 11%, NPC1 promoter act 23%, FLuc modulator 15µM* and Rab9 promoter act 10%.
`C(=C\c1nnc(-c2cccs2)o1)/c1ccccc1` gave ELG1 genotox inconclusive, Luc counter -6%, SMN2 splice enh inconclusive, NPC1 promoter act 2.5µM*, FLuc modulator 5.4µM* and Rab9 promoter act 2.5µM*.
For CCC1CCCCN1C(=O)COc1ccc2c(c1)OCO2 (stereo not drawn) the results were ELG1 genotox 8%, NPC1 promoter act 1%, FLuc modulator -1% and Rab9 promoter act 4%.
For CCCc1nn2cc(-c3ccc(C)c(C)c3)nc2s1 the results were SMN2 splice enh 1.3µM* and FLuc modulator 0.19µM*.

Screening results from PubChem BioAssay.
